# Records with an inconclusive call do not appear. A number with no mark means an inactive call. Calls of active or inactive are those of the source. Calls come from the whole dose curve; as a rule, active = well fitted inhibition curve with a large enough effect; inconclusive = small, poorly fitted or top-dose-only effect; inactive = flat fitted curve, though single readings scatter.
# Test system: MCC-26
# Test: qHTS assay to identify novel small-molecules to repurpose for Merkel cell carcinoma treatment (AID 1296009); note: nearly all actives have a fitted effect of over 60% in size
# Details: MCC and control cell lines, CellTiter-Glo viability, 72 h; series mostly up to 46 µM; activity change, negative = cytotoxicity: at the top concentration
# Procedure, shortened: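 qHTS format: cells treated with library compounds in DMSO across 8 (NPC) or 11 (MIPE) concentrations. Readout after 72 hr at 37 degree celsius was CellTiter-Glo luminescence.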
# % is set by controls: 0 for no effect and ±100 for the full control effect; potency is the fitted concentration of half-maximal effect.
SMILES,"activity change, negative = cytotoxicity",Potency
O=C(OC1C[C@H]2CC[C@@H](C1)[N+]21CCCC1)C(O)(c1ccccc1)c1ccccc1 (some centres not stated),10.8%,–
Oc1ccc(-c2nc(-c3ccc(F)cc3)c(-c3ccncc3)[nH]2)cc1,1.42%,–
O=C(c1ccccc1)c1ccc2n1CCC2C(=O)O (configuration not stated),–,inactive
CCOC(=O)C(C)Oc1cccc2c(=O)n(CC(=O)Nc3ccc4c(c3)OCCO4)ccc12 (configuration not stated),-0.0719%,–
O=C(CS(=O)Cc1ccco1)NCC=CCOc1cc(CN2CCCCC2)ccn1 (configuration not stated),4.18%,–
COC(=O)C1=C(C)NC(C)=C(C(=O)OC(C)C)C1c1cccc2nonc12 (configuration not stated),–,inactive
Clc1ccc2c(N3CCN(CCCN4CCN(c5ccnc6cc(Cl)ccc56)CC4)CC3)ccnc2c1,-2.4% [at 16.1 µM],–
CN(C)c1ccc2nc3ccc(=[N+](C)C)cc-3sc2c1,–,21.1 µM (active)
CC(C)(S)[C@@H](N)C(=O)O,-4.52%,–
COc1cc2c(N3CCN(C(=O)Nc4ccc(OC(C)C)cc4)CC3)ncnc2cc1OCCCN1CCCCC1,–,inactive
O=c1oc2cc(O)ccc2s1,3.22%,–
NS(=O)(=O)c1cc(C(=O)O)c(NCc2ccco2)cc1Cl,–,inactive
CC(C)C[C@H](NC(=O)[C@H](Cc1ccccc1)NC(=O)c1cnccn1)B(O)O,–,0.0376 µM (active)
C[C@@H](c1ncncc1F)[C@](O)(Cn1cncn1)c1ccc(F)cc1F,-5.9%,–
O=C(O)c1cn(-c2ccc(F)cc2)c2cc(N3CCNCC3)c(F)cc2c1=O,–,inactive
Cc1ccc(S(=O)(=O)NC(=O)NN2CC3CCCC3C2)cc1 (configuration not stated),–,inactive
Cc1cccc(-c2[nH]ncc2-c2ccc3ncccc3n2)n1,7.9%,–

# — PubChem BioAssay (NCATS)
